# PubChem BioAssay (NCI)
# The panel holds about 83,000 compounds, 20% with a hit somewhere; the sample as a whole holds those more often.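 Cell lines were cultured in 96-well plates, exposed to a single compound concentration, and assessed for percent growth 48 hours later.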 Values without a mark were called inactive. The source made the active and inactive calls. The calls were made as follows: active = growth percent below 10; inactive = the rest.
# Test system: SW-620 colon
# Assay: NCI-60 one-dose screen, 48 h (100 = growth as untreated, 0 = no growth, -100 = all killed)
# Conditions: 10 µM unless noted
row,SMILES,growth
1,Cn1c(=O)cc2c3c(c(NCCCO)ccc31)C(=O)c1ccccc1-2,32.6%
2,N#Cc1nc(-c2ccc(F)cc2)oc1S(=O)(=O)N1CCCCC1,-72.2% (active)
3,COC1/C=C/OC2(C)Oc3c(C)c(O)c4c(O)c(c(/C=N/Nc5ccc([N+](=O)[O-])cc5[N+](=O)[O-])c(O)c4c3C2=O)NC(=O)C(C)=C/C=C/C(C)C(O)C(C)C(O)C(C)C(OC(C)=O)C1C (centres undefined),-41.2% (active)
4,O=C1c2c(c3c4ccccc4[nH]c3c3ccc4ccccc4c23)C(=O)N1CCN1CCOCC1,36.1%
5,NC(=O)c1cc(I)ccc1NC(=O)/C=C/c1ccccc1,9.63% (active)
6,COC(=O)c1c2c(c(C)[n+]([O-])c1C)C(=O)C(NCc1cccc(OC)c1)=CC2=O,7.85% (active)
7,COc1ccc(CNc2c3ccccc3nc3ccccc23)cc1,25.6%
8,N=C(N)c1ccc(-c2ccc(-c3ccc(Cl)c(Cl)c3)s2)nc1,-56.6% (active)
9,Nc1c(C(=O)Nc2ccccc2F)sc2nc3c(cc12)CCCC3,25.3%
10,Cc1ccc2c(n1)C(=O)C(Br)=C(C1CCCC1)C2=O,85.8%
11,N#CC1=C(N)Oc2c(sc3c(Br)cccc23)C1c1ccc(Cl)cc1 (centres undefined),27.3%
12,COc1ccc(/C=C(\C#N)n2nnc3cc(F)c(F)cc32)cc1,14.9%
13,COc1cc(NS(=O)(=O)c2ccc(-c3cnc(C4CC4)o3)cc2)ccc1F,18%
14,CN1CCN(c2cc(Nc3cc(C4CC4)[nH]n3)nc(Nc3ccc(CC(=O)NCc4cccc(F)c4)cc3)n2)CC1,11.5%
15,O=C(Nc1cccc2ccccc12)NC1CC1,105%
16,CN(C)CC(C)(C)C(=O)/C=C/c1ccccc1,-59.1% [25 µM] (active)
17,COc1ccc(-c2nn(-c3cccc(Cl)c3)cc2-c2cc(-c3ccc(Br)cc3)nc(N)n2)cc1,100%
18,COc1cc2c(c(OC)c1OC)CCC(c1cccc(NC(=O)c3ccc(Br)cc3)c1)O2 (centres undefined),91.5%
19,CCOC(=O)C#Cc1c(C(=O)OCC)nnn1Cc1ccc([N+](=O)[O-])cc1,-40.5% (active)

row,SMILES,growth
1,O=C(N/N=C/c1c(Cl)cccc1Cl)c1cccnc1Nc1cccc(C(F)(F)F)c1,44.9%
2,C#COc1cccc(Nc2c(C#N)cnc3ncc(NC(=O)CCl)cc23)c1,9.61% [6.25 µM] (active)
3,CC(C)(Sc1cc(C(C)(C)C)c(O)c(C(C)(C)C)c1)Sc1cc(C(C)(C)C)c(OC(=O)CCCC(=O)O)c(C(C)(C)C)c1,43.7%
4,COc1c(B(O)O)cccc1-c1cc(C)c2c(ccc3[nH]ncc32)n1,63.5%
5,CCOC(=O)C1=C(N)Oc2c(sc3c(F)cccc23)C1c1ccc(O)cc1 (centres undefined),31.1%
6,OCCn1cc(-c2nc(-c3c[nH]c4ncccc34)cs2)c2cc(F)ccc21,57.9%
7,O=C(/C=C/c1cccs1)Nc1ncc(Cc2ccccc2F)s1,24.5%
8,COc1ccc(CN2c3ccccc3Sc3ccccc32)cc1F,23.8%
9,CCN1C(=O)N(CC)C2C1NN=c1s/c(=C\c3ccccc3F)c(=O)n12 (centres undefined),18.2%
10,CS(=O)(=O)Nc1cncc(-c2ccc3ncnc(Nc4cncc(Cl)c4)c3c2)c1,107%
11,C1CN(SSN2CCOCC2)CCO1,-56.4% [100 µM] (active)
12,CS(=O)(=O)c1ccc(-c2cnn3ccc(-c4cccc(S(=O)(=O)C5CC5)c4)nc23)cc1,74.2%
13,CN1C(=O)/C(=C\c2nc([P+](c3ccccc3)(c3ccccc3)c3ccccc3)c(N3CCOCC3)o2)SC1=S,96.2%
14,C=C(C)[C@@H]1CCC[C@]2(COS(=O)(=O)c3ccc(C)cc3)CC[C@]3(C)[C@@H](CC[C@@H]4[C@@]5(C)CCCNC(C)(C)[C@@H]5CC[C@]43C)[C@@H]12,-69.4% (active)
15,Clc1ccc2c(c1)C(c1c[nH]c3ccccc13)(c1c[nH]c3ccccc13)CCO2,87.4%
16,O=C(NCCNc1nccc(Nc2ccc(S(=O)(=O)Nc3ccccn3)cc2)n1)c1cccc([N+](=O)[O-])c1,102%
17,COc1cc2ncnc(Nc3ccc(S(=O)(=O)Nc4cc(C)on4)cc3)c2cc1OCCCN1CCN(c2ccc(F)cc2)CC1,100%
18,CN(C)CC1CCC(CN(C)C)C1=O (centres undefined),86.9%
19,Cc1ccc(NC(=O)c2sc3nc(C)c(Br)c(C)c3c2N)cc1,78.3%

# Test system: MCF7 breast
# Assay: as above
# Conditions: 10 µM unless noted
row,SMILES,growth
1,Cn1c(=O)cc2c3c(c(NCCCO)ccc31)C(=O)c1ccccc1-2,27.6%
2,O=C(OC(CO)C(=O)NC12CC3CC(CC(C3)C1)C2)c1ccc(Cl)cc1 (centres undefined),91.8%
3,N#Cc1nc(-c2ccc(F)cc2)oc1S(=O)(=O)N1CCCCC1,56%
4,COC1/C=C/OC2(C)Oc3c(C)c(O)c4c(O)c(c(/C=N/Nc5ccc([N+](=O)[O-])cc5[N+](=O)[O-])c(O)c4c3C2=O)NC(=O)C(C)=C/C=C/C(C)C(O)C(C)C(O)C(C)C(OC(C)=O)C1C (centres undefined),36.6%
5,O=C1c2c(c3c4ccccc4[nH]c3c3ccc4ccccc4c23)C(=O)N1CCN1CCOCC1,16.4%
6,NC(=O)c1cc(I)ccc1NC(=O)/C=C/c1ccccc1,2.18% (active)
7,COC(=O)c1c2c(c(C)[n+]([O-])c1C)C(=O)C(NCc1cccc(OC)c1)=CC2=O,0.247% (active)
8,COc1ccc(CNc2c3ccccc3nc3ccccc23)cc1,12.6%
9,N=C(N)c1ccc(-c2ccc(-c3ccc(Cl)c(Cl)c3)s2)nc1,-64.6% (active)
10,Nc1c(C(=O)Nc2ccccc2F)sc2nc3c(cc12)CCCC3,18%
11,Cc1ccc2c(n1)C(=O)C(Br)=C(C1CCCC1)C2=O,89.8%
12,N#CC1=C(N)Oc2c(sc3c(Br)cccc23)C1c1ccc(Cl)cc1 (centres undefined),10%
13,COc1ccc(/C=C(\C#N)n2nnc3cc(F)c(F)cc32)cc1,22.1%
14,COc1cc(NS(=O)(=O)c2ccc(-c3cnc(C4CC4)o3)cc2)ccc1F,12.7%
15,CN1CCN(c2cc(Nc3cc(C4CC4)[nH]n3)nc(Nc3ccc(CC(=O)NCc4cccc(F)c4)cc3)n2)CC1,20%
16,CN(C)CC(C)(C)C(=O)/C=C/c1ccccc1,-13.6% [25 µM] (active)
17,COc1cc2c(c(OC)c1OC)CCC(c1cccc(NC(=O)c3ccc(Br)cc3)c1)O2 (centres undefined),73.2%
18,CCOC(=O)C#Cc1c(C(=O)OCC)nnn1Cc1ccc([N+](=O)[O-])cc1,6.62% (active)

row,SMILES,growth
1,O=C(N/N=C/c1c(Cl)cccc1Cl)c1cccnc1Nc1cccc(C(F)(F)F)c1,23.2%
2,C#COc1cccc(Nc2c(C#N)cnc3ncc(NC(=O)CCl)cc23)c1,5.39% [6.25 µM] (active)
3,CC(C)(Sc1cc(C(C)(C)C)c(O)c(C(C)(C)C)c1)Sc1cc(C(C)(C)C)c(OC(=O)CCCC(=O)O)c(C(C)(C)C)c1,36.2%
4,COc1c(B(O)O)cccc1-c1cc(C)c2c(ccc3[nH]ncc32)n1,71.8%
5,CCOC(=O)C1=C(N)Oc2c(sc3c(F)cccc23)C1c1ccc(O)cc1 (centres undefined),14.9%
6,OCCn1cc(-c2nc(-c3c[nH]c4ncccc34)cs2)c2cc(F)ccc21,48.1%
7,O=C(/C=C/c1cccs1)Nc1ncc(Cc2ccccc2F)s1,17.1%
8,CCN1C(=O)N(CC)C2C1NN=c1s/c(=C\c3ccccc3F)c(=O)n12 (centres undefined),15.2%
9,CS(=O)(=O)Nc1cncc(-c2ccc3ncnc(Nc4cncc(Cl)c4)c3c2)c1,55.6%
10,C1CN(SSN2CCOCC2)CCO1,22.1% [100 µM]
11,CS(=O)(=O)c1ccc(-c2cnn3ccc(-c4cccc(S(=O)(=O)C5CC5)c4)nc23)cc1,18%
12,CN1C(=O)/C(=C\c2nc([P+](c3ccccc3)(c3ccccc3)c3ccccc3)c(N3CCOCC3)o2)SC1=S,85.8%
13,C=C(C)[C@@H]1CCC[C@]2(COS(=O)(=O)c3ccc(C)cc3)CC[C@]3(C)[C@@H](CC[C@@H]4[C@@]5(C)CCCNC(C)(C)[C@@H]5CC[C@]43C)[C@@H]12,-32.6% (active)
14,Clc1ccc2c(c1)C(c1c[nH]c3ccccc13)(c1c[nH]c3ccccc13)CCO2,103%
15,O=C(NCCNc1nccc(Nc2ccc(S(=O)(=O)Nc3ccccn3)cc2)n1)c1cccc([N+](=O)[O-])c1,88.5%
16,COc1cc2ncnc(Nc3ccc(S(=O)(=O)Nc4cc(C)on4)cc3)c2cc1OCCCN1CCN(c2ccc(F)cc2)CC1,96.8%
17,CN(C)CC1CCC(CN(C)C)C1=O (centres undefined),93.7%
18,Cc1ccc(NC(=O)c2sc3nc(C)c(Br)c(C)c3c2N)cc1,59.1%
